The source of these data is article PMC7862700, “An all-to-all approach to the identification of sequence-specific readers for epigenetic DNA modifications on cytosine”.

Common to all, as to assay: DAPPL (digital affinity profiling via proximity ligation, sequencing); 10 mM Tris-HCl pH 7.5, 50 mM NaCl, 1 mM DTT, 4% glycerol, room temperature, 30 min; GST-TFs on glutathione beads, 16-mer random dsDNA library, 0.1% formaldehyde crosslink after washing; high values mean tight binding
One assay addresses T1, FLI1 (Homo sapiens, UniProt Q01543 1-452).
T1 sequence: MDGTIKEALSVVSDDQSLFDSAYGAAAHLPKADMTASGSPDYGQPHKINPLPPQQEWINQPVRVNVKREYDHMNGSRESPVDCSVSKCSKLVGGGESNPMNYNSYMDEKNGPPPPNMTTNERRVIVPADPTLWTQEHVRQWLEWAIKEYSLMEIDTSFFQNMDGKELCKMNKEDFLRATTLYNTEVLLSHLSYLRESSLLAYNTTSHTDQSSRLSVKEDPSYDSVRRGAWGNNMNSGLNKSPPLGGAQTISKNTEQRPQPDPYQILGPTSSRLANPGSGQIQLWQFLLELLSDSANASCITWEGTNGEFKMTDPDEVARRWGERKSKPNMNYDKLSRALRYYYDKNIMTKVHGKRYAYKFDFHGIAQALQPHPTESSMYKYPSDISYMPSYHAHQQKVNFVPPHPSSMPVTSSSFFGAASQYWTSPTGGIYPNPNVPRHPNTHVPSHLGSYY
Conditions: protein: recombinant; tags: N-terminal GST; dsDNA, one strand shown. In outline: (§1)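 After expression in yeast as GST fusions, human transcription factors were bound to glutathione beads, DNA-barcoded and mixed with a tag-only sample. The pools were incubated with 200 nmole of a 16-mer random double-stranded DNA library in Tris/NaCl/DTT/glycerol buffer (30 min, room temperature), washed and crosslinked with 0.1% formaldehyde. Proximity ligation with BsaI/T4 ligase ran for 1 h at 37 °C, before PCR amplification and sequencing on an Illumina NextSeq500. Binding signal is a hexamer's read frequency for a factor divided by its frequency for the tag-only sample.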

The next assay has as its target T2, ELK1 (Homo sapiens, UniProt P19419 1-428).
T2 sequence: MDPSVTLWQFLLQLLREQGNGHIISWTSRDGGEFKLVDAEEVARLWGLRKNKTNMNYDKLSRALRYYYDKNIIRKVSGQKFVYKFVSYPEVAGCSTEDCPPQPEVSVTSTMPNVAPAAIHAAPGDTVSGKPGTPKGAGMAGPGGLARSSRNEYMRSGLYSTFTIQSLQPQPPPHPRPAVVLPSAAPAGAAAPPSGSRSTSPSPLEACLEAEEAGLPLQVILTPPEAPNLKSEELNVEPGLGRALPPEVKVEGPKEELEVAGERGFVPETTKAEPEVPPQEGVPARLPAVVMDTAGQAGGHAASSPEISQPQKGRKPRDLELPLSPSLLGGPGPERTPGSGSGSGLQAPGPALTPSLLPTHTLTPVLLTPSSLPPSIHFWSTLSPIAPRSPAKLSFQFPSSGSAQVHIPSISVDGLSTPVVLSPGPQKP
The following applies: protein: recombinant; tags: N-terminal GST; dsDNA, one strand shown. In outline: as §1

The next assay deals with T3, GABPA (Homo sapiens, UniProt Q06546 1-454).
T3 sequence: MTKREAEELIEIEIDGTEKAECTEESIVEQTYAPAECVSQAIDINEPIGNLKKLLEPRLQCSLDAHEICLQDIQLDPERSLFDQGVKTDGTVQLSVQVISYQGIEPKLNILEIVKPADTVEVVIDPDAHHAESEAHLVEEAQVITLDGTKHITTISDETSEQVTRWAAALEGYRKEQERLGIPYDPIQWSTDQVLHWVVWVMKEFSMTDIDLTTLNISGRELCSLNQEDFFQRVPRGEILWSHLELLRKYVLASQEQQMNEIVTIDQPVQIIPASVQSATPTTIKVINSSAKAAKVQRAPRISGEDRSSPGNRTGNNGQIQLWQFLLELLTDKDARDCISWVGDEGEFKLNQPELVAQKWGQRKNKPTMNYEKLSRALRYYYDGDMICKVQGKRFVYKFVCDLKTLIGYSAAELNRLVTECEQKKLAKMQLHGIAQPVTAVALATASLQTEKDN
Conditions: protein: recombinant; tags: N-terminal GST; dsDNA, one strand shown. The gist of the method: as §1

A further assay concerns the target T4, ERG (Homo sapiens, UniProt P11308 1-479).
T4 sequence: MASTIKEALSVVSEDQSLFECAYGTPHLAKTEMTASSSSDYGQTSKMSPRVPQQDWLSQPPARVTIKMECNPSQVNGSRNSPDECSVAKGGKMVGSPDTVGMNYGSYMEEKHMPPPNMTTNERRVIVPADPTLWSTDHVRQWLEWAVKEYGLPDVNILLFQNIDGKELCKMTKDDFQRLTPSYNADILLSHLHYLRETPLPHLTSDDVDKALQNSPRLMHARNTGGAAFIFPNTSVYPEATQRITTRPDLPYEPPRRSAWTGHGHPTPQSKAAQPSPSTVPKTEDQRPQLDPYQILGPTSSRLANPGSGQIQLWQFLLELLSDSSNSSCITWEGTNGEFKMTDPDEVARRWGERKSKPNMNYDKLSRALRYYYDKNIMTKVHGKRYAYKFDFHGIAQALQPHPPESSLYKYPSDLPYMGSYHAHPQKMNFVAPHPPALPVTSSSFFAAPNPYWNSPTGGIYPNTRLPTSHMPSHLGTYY
The following applies: protein: recombinant; tags: N-terminal GST; dsDNA, one strand shown. In outline: as §1

In the next assay the target is ELF1 (Homo sapiens, UniProt P32519 1-619). The following applies: protein: recombinant; tags: N-terminal GST; dsDNA, one strand shown. In outline: as §1
The target of a further assay is T5, EHF (Homo sapiens, UniProt Q9NZC4 1-300).
T5 sequence: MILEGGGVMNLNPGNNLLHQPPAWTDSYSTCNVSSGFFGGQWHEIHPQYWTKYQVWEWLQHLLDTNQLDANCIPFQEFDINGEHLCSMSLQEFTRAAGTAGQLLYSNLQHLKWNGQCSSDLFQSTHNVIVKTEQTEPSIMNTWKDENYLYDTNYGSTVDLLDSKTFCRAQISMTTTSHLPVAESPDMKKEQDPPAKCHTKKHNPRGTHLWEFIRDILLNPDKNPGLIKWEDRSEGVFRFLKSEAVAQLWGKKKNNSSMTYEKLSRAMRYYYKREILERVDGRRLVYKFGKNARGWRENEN
The following applies: protein: recombinant; tags: N-terminal GST; dsDNA, one strand shown. The gist of the method: as §1

The target of another assay is SPI1 (Homo sapiens, UniProt P17947 1-270). Conditions: protein: recombinant; tags: N-terminal GST; dsDNA, one strand shown. In outline: as §1
Another assay addresses SPIB (Homo sapiens, UniProt Q01892 1-262). Conditions: protein: recombinant; tags: N-terminal GST; dsDNA, one strand shown. In outline: as §1
Another assay deals with T6, ELK3 (Homo sapiens, UniProt P41970 1-407).
T6 sequence: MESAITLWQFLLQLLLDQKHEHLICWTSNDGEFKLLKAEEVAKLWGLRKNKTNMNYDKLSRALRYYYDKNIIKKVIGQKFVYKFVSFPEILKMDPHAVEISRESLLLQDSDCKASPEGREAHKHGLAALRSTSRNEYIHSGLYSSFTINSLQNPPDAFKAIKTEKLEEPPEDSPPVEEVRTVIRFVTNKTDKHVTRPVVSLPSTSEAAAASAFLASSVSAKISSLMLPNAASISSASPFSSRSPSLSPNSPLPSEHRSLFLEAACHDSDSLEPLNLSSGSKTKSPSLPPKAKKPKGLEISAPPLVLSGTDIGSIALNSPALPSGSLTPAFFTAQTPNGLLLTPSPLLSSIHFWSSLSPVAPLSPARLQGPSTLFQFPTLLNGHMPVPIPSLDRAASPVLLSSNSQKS
The following applies: protein: recombinant; tags: N-terminal GST; dsDNA, one strand shown. In outline: as §1

The next assay concerns the target T7, FEV (Homo sapiens, UniProt Q99581 1-238).
T7 sequence: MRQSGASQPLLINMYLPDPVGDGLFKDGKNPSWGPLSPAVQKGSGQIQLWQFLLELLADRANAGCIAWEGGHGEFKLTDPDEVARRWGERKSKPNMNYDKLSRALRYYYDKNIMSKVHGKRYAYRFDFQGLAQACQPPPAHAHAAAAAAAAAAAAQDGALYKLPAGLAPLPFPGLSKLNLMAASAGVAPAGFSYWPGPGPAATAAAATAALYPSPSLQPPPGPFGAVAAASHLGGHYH
Conditions: protein: recombinant; tags: N-terminal GST; dsDNA, one strand shown. The gist of the method: as §1

The target in the next assay is ETV5 (Homo sapiens, UniProt P41161 1-510). The following applies: protein: recombinant; tags: N-terminal GST; dsDNA, one strand shown. The gist of the method:
as §1

The target of another assay is HSF1 (Homo sapiens, UniProt Q00613 1-529). The following applies: protein: recombinant; tags: N-terminal GST; chain copies: 3; dsDNA, one strand shown. The gist of the method: as §1
Another assay has as its target T8, SPIC (Homo sapiens, UniProt Q8N5J4 1-248).
T8 sequence: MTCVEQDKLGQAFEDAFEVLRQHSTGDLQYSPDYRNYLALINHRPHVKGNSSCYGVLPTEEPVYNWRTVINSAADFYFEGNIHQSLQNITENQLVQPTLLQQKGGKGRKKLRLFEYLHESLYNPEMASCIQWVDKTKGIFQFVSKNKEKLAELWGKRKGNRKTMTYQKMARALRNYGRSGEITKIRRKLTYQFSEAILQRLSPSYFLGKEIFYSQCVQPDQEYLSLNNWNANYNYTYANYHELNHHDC
The following applies: protein: recombinant; tags: N-terminal GST; dsDNA, one strand shown. The gist of the method:
as §1

In a further assay the target is ELF4 (Homo sapiens, UniProt Q99607 1-663). The following applies: protein: recombinant; tags: N-terminal GST; dsDNA, one strand shown. In outline:
as §1

A further assay deals with T9, ELK4 (Homo sapiens, UniProt P28324-2 1-405).
T9 sequence: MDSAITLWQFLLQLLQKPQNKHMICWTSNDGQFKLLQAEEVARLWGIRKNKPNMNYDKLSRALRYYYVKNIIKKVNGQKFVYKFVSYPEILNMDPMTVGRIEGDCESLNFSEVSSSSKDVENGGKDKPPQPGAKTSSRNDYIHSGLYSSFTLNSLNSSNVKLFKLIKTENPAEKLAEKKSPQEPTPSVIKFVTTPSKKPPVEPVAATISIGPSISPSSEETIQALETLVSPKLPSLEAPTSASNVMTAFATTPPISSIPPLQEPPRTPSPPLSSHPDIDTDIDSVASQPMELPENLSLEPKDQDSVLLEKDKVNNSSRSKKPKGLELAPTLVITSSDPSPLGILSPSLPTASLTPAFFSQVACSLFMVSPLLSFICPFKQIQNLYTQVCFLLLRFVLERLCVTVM
The following applies: protein: recombinant; tags: N-terminal GST; dsDNA, one strand shown. The gist of the method: as §1

Another assay has as its target T10, ETV2 (Homo sapiens, UniProt O00321 1-342).
T10 sequence: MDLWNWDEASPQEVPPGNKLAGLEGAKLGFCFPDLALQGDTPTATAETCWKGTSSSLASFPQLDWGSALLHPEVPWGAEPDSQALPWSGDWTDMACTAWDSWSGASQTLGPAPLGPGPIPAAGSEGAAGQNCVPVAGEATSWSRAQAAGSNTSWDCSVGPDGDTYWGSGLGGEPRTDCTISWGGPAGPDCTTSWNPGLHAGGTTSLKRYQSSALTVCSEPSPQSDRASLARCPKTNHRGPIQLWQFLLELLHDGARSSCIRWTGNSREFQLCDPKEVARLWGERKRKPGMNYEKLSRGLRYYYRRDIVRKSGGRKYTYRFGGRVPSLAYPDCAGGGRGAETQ
The following applies: protein: recombinant; tags: N-terminal GST; dsDNA, one strand shown. In outline: as §1

The target of the next assay is T11, ELF3 (Homo sapiens, UniProt P78545 1-371).
T11 sequence: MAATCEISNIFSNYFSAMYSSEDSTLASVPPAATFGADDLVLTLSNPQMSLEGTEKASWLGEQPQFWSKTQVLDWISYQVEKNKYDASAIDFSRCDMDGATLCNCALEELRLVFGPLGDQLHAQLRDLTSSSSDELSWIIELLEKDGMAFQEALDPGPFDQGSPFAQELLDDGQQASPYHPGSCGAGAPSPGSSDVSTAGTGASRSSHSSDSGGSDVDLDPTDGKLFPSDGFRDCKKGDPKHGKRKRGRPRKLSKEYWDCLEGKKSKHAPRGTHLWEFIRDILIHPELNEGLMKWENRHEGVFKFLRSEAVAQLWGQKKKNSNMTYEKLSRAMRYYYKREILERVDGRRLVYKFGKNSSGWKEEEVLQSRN
Conditions: protein: recombinant; tags: N-terminal GST; dsDNA, one strand shown. The gist of the method: as §1

The next assay concerns the target ETV1 (Homo sapiens, UniProt P50549 1-477). Conditions: protein: recombinant; tags: N-terminal GST; dsDNA, one strand shown. In outline: as §1

Sequence of ETV1 (P50549 whole entry): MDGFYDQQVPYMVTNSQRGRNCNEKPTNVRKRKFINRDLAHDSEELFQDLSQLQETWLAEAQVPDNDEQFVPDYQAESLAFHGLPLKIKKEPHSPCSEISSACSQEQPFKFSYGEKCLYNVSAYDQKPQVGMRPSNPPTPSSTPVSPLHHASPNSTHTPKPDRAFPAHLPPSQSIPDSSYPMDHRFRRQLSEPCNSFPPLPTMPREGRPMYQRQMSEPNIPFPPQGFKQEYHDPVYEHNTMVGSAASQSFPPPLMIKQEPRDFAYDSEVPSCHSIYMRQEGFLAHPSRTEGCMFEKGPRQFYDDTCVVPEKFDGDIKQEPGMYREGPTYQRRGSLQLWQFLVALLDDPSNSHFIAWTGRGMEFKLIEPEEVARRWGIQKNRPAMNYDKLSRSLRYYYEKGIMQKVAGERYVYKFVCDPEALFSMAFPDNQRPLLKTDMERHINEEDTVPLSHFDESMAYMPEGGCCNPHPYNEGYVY
Sequence of ELF1 (P32519 whole entry): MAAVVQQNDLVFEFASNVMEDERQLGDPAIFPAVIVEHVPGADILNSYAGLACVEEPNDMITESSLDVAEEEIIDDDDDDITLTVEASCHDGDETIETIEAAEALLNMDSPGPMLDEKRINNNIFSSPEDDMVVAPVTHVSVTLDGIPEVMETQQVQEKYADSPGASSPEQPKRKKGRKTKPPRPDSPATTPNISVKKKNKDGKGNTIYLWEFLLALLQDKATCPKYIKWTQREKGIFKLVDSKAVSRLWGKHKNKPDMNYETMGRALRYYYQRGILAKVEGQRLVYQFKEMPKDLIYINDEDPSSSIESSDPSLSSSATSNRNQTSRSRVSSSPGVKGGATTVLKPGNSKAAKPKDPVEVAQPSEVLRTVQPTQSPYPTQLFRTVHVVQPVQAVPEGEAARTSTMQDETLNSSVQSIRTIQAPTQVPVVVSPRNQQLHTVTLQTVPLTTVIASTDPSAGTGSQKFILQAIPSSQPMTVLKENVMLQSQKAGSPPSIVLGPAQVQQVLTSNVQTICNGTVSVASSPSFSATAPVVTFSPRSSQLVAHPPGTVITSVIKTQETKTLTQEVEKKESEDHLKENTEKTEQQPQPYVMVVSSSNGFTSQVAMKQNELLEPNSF
Sequence of SPIB (Q01892 whole entry): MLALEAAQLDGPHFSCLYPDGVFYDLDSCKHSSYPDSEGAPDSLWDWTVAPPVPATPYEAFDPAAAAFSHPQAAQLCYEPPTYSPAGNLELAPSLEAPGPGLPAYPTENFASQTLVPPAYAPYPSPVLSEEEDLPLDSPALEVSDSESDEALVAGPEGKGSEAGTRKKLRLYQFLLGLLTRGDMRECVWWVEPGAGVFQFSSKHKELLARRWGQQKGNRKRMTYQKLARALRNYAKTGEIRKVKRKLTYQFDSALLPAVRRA
Sequence of ETV5 (P41161 whole entry): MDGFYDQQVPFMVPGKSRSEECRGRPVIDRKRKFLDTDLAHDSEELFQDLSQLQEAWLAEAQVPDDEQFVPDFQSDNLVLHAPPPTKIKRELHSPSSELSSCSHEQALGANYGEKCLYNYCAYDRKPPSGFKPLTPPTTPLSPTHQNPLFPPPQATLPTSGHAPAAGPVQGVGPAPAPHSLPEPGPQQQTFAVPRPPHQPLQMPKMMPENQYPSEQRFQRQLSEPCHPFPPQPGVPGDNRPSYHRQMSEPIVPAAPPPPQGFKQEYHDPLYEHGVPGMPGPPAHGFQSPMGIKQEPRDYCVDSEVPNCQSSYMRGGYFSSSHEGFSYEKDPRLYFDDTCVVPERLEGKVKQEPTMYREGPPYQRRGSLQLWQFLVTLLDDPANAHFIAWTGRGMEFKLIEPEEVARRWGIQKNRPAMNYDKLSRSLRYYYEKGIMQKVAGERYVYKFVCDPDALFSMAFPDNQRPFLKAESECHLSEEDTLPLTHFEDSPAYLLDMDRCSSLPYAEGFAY
Sequence of ELF4 (Q99607 whole entry): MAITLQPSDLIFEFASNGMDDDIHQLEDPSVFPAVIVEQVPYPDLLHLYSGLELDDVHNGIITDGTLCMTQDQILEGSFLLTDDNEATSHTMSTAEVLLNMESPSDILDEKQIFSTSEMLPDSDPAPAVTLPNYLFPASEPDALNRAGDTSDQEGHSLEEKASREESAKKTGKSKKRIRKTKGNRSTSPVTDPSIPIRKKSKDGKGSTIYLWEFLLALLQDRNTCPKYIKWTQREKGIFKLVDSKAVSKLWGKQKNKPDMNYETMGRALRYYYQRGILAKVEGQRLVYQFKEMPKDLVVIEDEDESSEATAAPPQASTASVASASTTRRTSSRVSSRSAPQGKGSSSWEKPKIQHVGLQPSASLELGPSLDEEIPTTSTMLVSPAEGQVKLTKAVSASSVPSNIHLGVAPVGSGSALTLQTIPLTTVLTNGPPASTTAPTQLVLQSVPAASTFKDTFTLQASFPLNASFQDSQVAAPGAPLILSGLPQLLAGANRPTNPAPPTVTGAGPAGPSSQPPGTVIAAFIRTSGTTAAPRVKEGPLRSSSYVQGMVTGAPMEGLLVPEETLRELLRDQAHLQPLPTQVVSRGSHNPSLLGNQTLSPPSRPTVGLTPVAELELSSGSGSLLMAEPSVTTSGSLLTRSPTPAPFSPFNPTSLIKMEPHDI
Sequence of HSF1 (Q00613 whole entry): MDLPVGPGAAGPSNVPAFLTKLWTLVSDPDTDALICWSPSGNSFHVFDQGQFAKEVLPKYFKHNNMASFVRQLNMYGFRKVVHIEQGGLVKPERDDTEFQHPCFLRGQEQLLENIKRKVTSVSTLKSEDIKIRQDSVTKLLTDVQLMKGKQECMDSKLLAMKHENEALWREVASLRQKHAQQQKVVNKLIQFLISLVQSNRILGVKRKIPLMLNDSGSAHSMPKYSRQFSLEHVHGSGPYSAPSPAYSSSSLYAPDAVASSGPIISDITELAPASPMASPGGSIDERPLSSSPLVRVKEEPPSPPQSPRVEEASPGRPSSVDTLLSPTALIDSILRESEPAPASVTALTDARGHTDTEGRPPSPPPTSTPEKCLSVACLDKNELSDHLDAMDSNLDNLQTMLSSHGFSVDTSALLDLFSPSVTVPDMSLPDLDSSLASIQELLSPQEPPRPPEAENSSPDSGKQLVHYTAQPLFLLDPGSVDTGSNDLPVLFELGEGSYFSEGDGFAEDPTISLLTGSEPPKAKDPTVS

For AATGGG, the binding signal was 1.26 fold enrichment (6-mer frequency, TF over GST control) with FLI1; 1.24 fold enrichment (6-mer frequency, TF over GST control) in the assay with ELK1; 1.18 fold enrichment (6-mer frequency, TF over GST control) in the assay with GABPA; 1.16 fold enrichment (6-mer frequency, TF over GST control) in the assay with ERG; 1.2 fold enrichment (6-mer frequency, TF over GST control) in the assay with ELF1; 1.29 fold enrichment (6-mer frequency, TF over GST control) with EHF. Moreover, the binding signal is 1.34 fold enrichment (6-mer frequency, TF over GST control) with SPI1; 1.22 fold enrichment (6-mer frequency, TF over GST control) with SPIB; 1.08 fold enrichment (6-mer frequency, TF over GST control) with ELK3; 1.25 fold enrichment (6-mer frequency, TF over GST control) with FEV; 1.28 fold enrichment (6-mer frequency, TF over GST control) with ETV5; 1.02 fold enrichment (6-mer frequency, TF over GST control) with HSF1. In addition, the binding signal with SPIC is 1.26 fold enrichment (6-mer frequency, TF over GST control); with ELF4 it was 1.16 fold enrichment (6-mer frequency, TF over GST control); with ELK4 it was 1.27 fold enrichment (6-mer frequency, TF over GST control); with ETV2, 1.22 fold enrichment (6-mer frequency, TF over GST control); in the assay with ELF3 it was 1.13 fold enrichment (6-mer frequency, TF over GST control); with ETV1, 1.21 fold enrichment (6-mer frequency, TF over GST control).
